Measured values taken from PubChem BioAssay AID1159580 (chemical genetic matrix, 2015).
“And” between values parts separate entries of the source, which are not always exact repeats. Identical values can stand only once. The campaign covered roughly 5,500 compounds. About 2,000 (36%) were called active. Another 18% or so got no clear call; they are omitted. Some of the results follow. A number with no mark means an inactive call. No stated cut-off is given here; in the data, active means normalized growth mostly below about 0.91 (no sharp cut-off); inconclusive means no clear call, values can overlap the other calls; inactive means mostly above about 0.92.

Assay: chemical genetic growth profiling, strain panel (AID 1159580);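 further: tested at 20 µM; growth read once vehicle control cultures reached saturation at 30 °C; 1 = growth at the plate median or of vehicle wells; lower values mean less growth of the strain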
Conditions: S. cerevisiae deletion strains, growth OD

C#C[C@]1(O)CCC2C3CCC4=C(CCC(=O)C4)C3CC[C@@]21C (some centres undefined)
normalized growth (locus YAL021C, strain ccr4, hits give low values): 0.992
normalized growth (locus YAL026C, strain drs2, hits give low values): 0.942
normalized growth (locus YAL030W, strain snc1, hits give low values): 0.987
normalized growth (locus YBL061C, strain skt5, hits give low values): 0.993
normalized growth (locus YBR009C, strain hhf1, hits give low values): 0.941
normalized growth (locus YBR021W, strain FUR4, hits give low values): 0.977
normalized growth (locus YBR023C, strain chs3, hits give low values): 0.986
normalized growth (locus YBR171W, strain sec66, hits give low values): 0.974
normalized growth (locus YBR229C, strain ROT2, hits give low values): 1.01
normalized growth (locus YBR231C, strain swc5, hits give low values): 1
normalized growth (locus YBR279W, strain paf1, hits give low values): 0.982
normalized growth (locus YCL011C, strain gbp2, hits give low values): 0.98
normalized growth (locus YCL016C, strain dcc1, hits give low values): 0.994
normalized growth (locus YCL029C, strain bik1, hits give low values): 1.01
normalized growth (locus YCL061C, strain MRC1, hits give low values): 0.971
normalized growth (locus YCL069W, strain vba3, hits give low values): 0.973
normalized growth (locus YCR088W, strain abp1, hits give low values): 0.986
normalized growth (locus YDL005C, strain med2, hits give low values): 0.982
normalized growth (locus YDL035C, strain GPR1, hits give low values): 0.964
normalized growth (locus YDL040C, strain nat1, hits give low values): 0.989
normalized growth (locus YDL074C, strain BRE1, hits give low values): 1.03
normalized growth (locus YDL101C, strain DUN1, hits give low values): 1
normalized growth (locus YDL134C, strain PPH21, hits give low values): 0.981
normalized growth (locus YDL185W, strain tfp1, hits give low values): 1
normalized growth (locus YDL192W, strain arf1, hits give low values): 1.01
normalized growth (locus YDR001C, strain nth1, hits give low values): 0.983
normalized growth (locus YDR069C, strain doa4, hits give low values): 0.97
normalized growth (locus YDR101C, strain arx1, hits give low values): 0.984
normalized growth (locus YDR137W, strain rgp1, hits give low values): 0.807 (active)
normalized growth (locus YDR150W, strain NUM1, hits give low values): 1.03
normalized growth (locus YDR159W, strain sac3, hits give low values): 0.915
normalized growth (locus YDR162C, strain NBP2, hits give low values): 1.02
normalized growth (locus YDR195W, strain ref2): 1.07
normalized growth (locus YDR297W, strain sur2, hits give low values): 0.985
normalized growth (locus YDR318W, strain mcm21, hits give low values): 0.98
normalized growth (locus YDR334W, strain swr1, hits give low values): 0.996
normalized growth (locus YDR335W, strain msn5, hits give low values): 0.97
normalized growth (locus YDR388W, hits give low values): 1
normalized growth (locus YDR392W, strain spt3, hits give low values): 0.761
normalized growth (locus YDR502C, strain sam2, hits give low values): 0.985
normalized growth (locus YEL003W, strain gim4, hits give low values): 0.971
normalized growth (locus YEL037C, strain rad23, hits give low values): 0.98
normalized growth (locus YEL061C, strain CIN8 (second series), hits give low values): 0.969
normalized growth (locus YEL061C, strain CIN8, hits give low values): 1.02
normalized growth (locus YER015W, strain faa2, hits give low values): 0.994
normalized growth (locus YER016W, strain bim1, hits give low values): 0.976
normalized growth (locus YER110C, hits give low values): 1
normalized growth (locus YER111C, strain swi4, hits give low values): 1
normalized growth (locus YER155C, strain BEM2 (second series), hits give low values): 0.974
normalized growth (locus YER155C, strain BEM2, hits give low values): 1.02
normalized growth (locus YER167W, strain BCK2, hits give low values): 1.01
normalized growth (locus YFR010W, strain ubp6, hits give low values): 0.98
normalized growth (locus YGL078C, strain dbp3, hits give low values): 0.995
normalized growth (locus YGL086W, strain mad1, hits give low values): 0.99
normalized growth (locus YGL167C, strain pmr1, hits give low values): 0.984
normalized growth (locus YGL173C, strain kem1, hits give low values): 0.957
normalized growth (locus YGL227W, strain vid30, hits give low values): 0.98
normalized growth (locus YGL240W, strain doc1, hits give low values): 0.949
normalized growth (locus YGL248W, strain PDE1, hits give low values): 1
normalized growth (locus YGL253W, strain hxk2, hits give low values): 0.962
normalized growth (locus YGR135W, strain pre9, hits give low values): 0.981
normalized growth (locus YGR252W, strain gcn5, hits give low values): 0.893
normalized growth (locus YHR013C, strain ard1, hits give low values): 0.965
normalized growth (locus YHR027C, strain rpn1, hits give low values): 0.984
normalized growth (locus YHR030C, strain SLT2, hits give low values): 1.03 and 0.904
normalized growth (locus YHR079C, strain IRE1 (second series), hits give low values): 0.999
normalized growth (locus YHR079C, strain IRE1, hits give low values): 0.873
normalized growth (locus YHR094C, strain hxt1, hits give low values): 0.997
normalized growth (locus YHR129C, strain ARP1, hits give low values): 1.02
normalized growth (locus YHR142W, strain chs7, hits give low values): 0.921
normalized growth (locus YHR200W, strain rpn10, hits give low values): 1
normalized growth (locus YIL066C, strain RNR3, hits give low values): 1.02
normalized growth (locus YIL073C, strain SPO22, hits give low values): 0.968
normalized growth (locus YIL125W, strain kgd1, hits give low values): 1
normalized growth (locus YIR030C, strain dcg1, hits give low values): 1.02
normalized growth (locus YJL092W, strain hpr5, hits give low values): 0.986
normalized growth (locus YJL095W, strain BCK1 (second series), hits give low values): 0.991
normalized growth (locus YJL095W, strain BCK1, hits give low values): 0.979 and 0.922
normalized growth (locus YJL115W, strain asf1, hits give low values): 0.975
normalized growth (locus YJL129C, strain trk1, hits give low values): 0.884
normalized growth (locus YJL134W, strain LCB3, hits give low values): 1.02
normalized growth (locus YJL154C, strain vps35, hits give low values): 0.97
normalized growth (locus YJL164C, strain tpk1, hits give low values): 0.949
normalized growth (locus YJL166W, strain qcr8, hits give low values): 0.97
normalized growth (locus YJL168C, strain set2, hits give low values): 1
normalized growth (locus YJL187C, strain SWE1 (second series), hits give low values): 1.01
normalized growth (locus YJL187C, strain SWE1, hits give low values): 0.981
normalized growth (locus YJR043C, strain POL32, hits give low values): 1.02
normalized growth (locus YJR066W, strain TOR1, hits give low values): 0.886
